Source: PubChem BioAssay AID1508625 (Wald Lab, School of Medicine, Case Western Reserve …, 2021)

Experiment: small molecules boosting NK-mediated OVCAR3 lysis – imaging, primary NK cells, calcein-AM imaging, primary screen (AID 1508625);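 note: compound given to NK cells 16 h before adding targets at 1.5 to 1 ratio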;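 for z-score: more negative robust z means stronger NK killing of tumor cells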
Details: OVCAR3 lysis by primary NK cells, at 5 µM; z-score: measured here: robust Z-score, single-point normalisation

Row | SMILES | corrected activity, negative = more killing [%] | z-score
1 | CC(C)c1ccc(NC(=O)c2cc(S(=O)(=O)N3CCN(c4ccccc4)CC3)ccc2F)cc1 | -8.98 | -2.42
2 | COc1ccccc1N1CCN(C(=O)c2cnn3c(C(F)(F)F)cc(-c4ccc(C)cc4)nc23)CC1 | -4.5 | -1.43
3 | c1ccc(OCCCc2nc(-c3ccccn3)no2)cc1 | -2.46 | -1.37
4 | Cc1nc2ccccc2n1Cc1cccc2ccccc12 | -3.88 | -2.01
5 | Cc1ccc(C)c(C(=O)COC(=O)CNS(=O)(=O)c2ccccc2)c1 | -1.55 | -0.589
6 | FC(F)(F)c1cc(-c2cccs2)nc2nc(=S)[nH]n12 | -2.93 | -0.791
7 | O=C(C=Cc1ccc([N+](=O)[O-])cc1)NC(=S)NN1CCOCC1 | -5.28 | -1.68
8 | CCc1noc(C)c1C(=O)N1CC(C)OC(C)C1 (configuration not stated) | -2.62 | -1.08
9 | O=C(CCn1c(=S)[nH]c2ccccc2c1=O)NCCc1ccc(Cl)cc1 | -2.39 | -0.633
10 | Cc1ccc(-n2cnc3cc(C(=O)NCC4CCCO4)ccc32)cc1Cl (configuration not stated) | -0.997 | -0.269
11 | O=C(c1oc(=O)c2ccccc2c1-c1ccccc1)N(CCc1ccccc1)Cc1ccccc1 | -5.06 | -1.24
12 | COc1ccc(-n2c(=S)[nH]c3cc(C(=O)N4CCOCC4)ccc3c2=O)cc1 | -10.1 | -3.21
13 | O=C(Nc1ccc([N+](=O)[O-])cc1)c1cc2c(=O)n3ccccc3nc2s1 | -3.21 | -0.91
14 | CCOc1ccc2nc(SCC(=O)Nc3ccccc3C(=O)O)sc2c1 | -4.64 | -1.75
15 | COc1cc2c(cc1NC(=O)C(C)c1ccc([N+](=O)[O-])cc1)oc1ccccc12 (configuration not stated) | -2.25 | -1.25
16 | CCOc1cccc(-c2cc(C(=O)O)c3ccccc3n2)c1 | -4.28 | -1.76
